FLuc modulator: firefly luciferase modulation, counter-screen for miR-21 project; purified FLuc, Km substrates, luminescence inhibition; AID 588342; 360,000 compounds, 6.9% hits; P08659; Potency, µM (doses to about 57.5 µM), inactives show top-dose activity change, negative = inhibition, actives largely listed as inhibitors;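 note: plate controls were vehicle for no effect and reference inhibitor for full effect; nearly all actives have a fitted effect of over 55% in size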
Target sequence (P08659 whole entry, looked up): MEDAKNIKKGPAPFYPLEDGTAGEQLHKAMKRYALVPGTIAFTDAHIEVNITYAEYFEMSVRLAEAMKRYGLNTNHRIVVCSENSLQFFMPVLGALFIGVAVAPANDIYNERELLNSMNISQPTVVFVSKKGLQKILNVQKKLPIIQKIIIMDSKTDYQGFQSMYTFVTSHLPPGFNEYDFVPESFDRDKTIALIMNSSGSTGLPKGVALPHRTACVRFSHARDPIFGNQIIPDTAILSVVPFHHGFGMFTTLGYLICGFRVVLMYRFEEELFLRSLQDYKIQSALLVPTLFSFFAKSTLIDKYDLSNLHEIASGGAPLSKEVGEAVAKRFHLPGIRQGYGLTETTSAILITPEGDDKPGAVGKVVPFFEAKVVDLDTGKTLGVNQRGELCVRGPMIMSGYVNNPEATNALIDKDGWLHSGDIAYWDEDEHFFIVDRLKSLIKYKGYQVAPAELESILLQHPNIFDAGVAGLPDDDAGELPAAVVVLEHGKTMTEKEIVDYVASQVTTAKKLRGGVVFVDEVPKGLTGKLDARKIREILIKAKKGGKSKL
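Biochemical qHTS of compounds, final roughly 60 µM downward over six points, against 10 nM purified firefly luciferase using Km concentrations of substrates (10 uM D-luciferin, 10 uM ATP) in Tris acetate pH 7.5 buffer; luminescence output.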
ELG1 genotox: inducers of genotoxicity in HEK293T ELG1-luciferase cells | HEK293T ELG1-luciferase reporter, luminescence, 16 h | Potency, µM (top dose mostly 46 µM), without a hit: at the highest dose activity change, positive = activation, hits mostly activators | 330,000 compounds, 1.3% hits | AID 504466; note: % of control where 0% means no effect; nearly all actives have a fitted effect of over 60% in size
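Cells (2,000/well) expressing the ELG1-luciferase fusion are dosed by pin tool and kept 16 hr at 37 °C, 5% CO2. Signal comes from ONE-Glo luciferase reagent after 30 min at room temperature.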
ELG1 repair inh: inhibitors of ELG1-dependent DNA repair in HEK293T cells; HEK293T ELG1-luciferase reporter, luminescence, 16 h; DNA damage induced by 5-fluorouridine; Potency, µM (top dose mostly 46.1 µM), inactives show at the highest dose activity change, negative = inhibition, actives largely listed as inhibitors; 330,000 compounds, 2.3% hits; AID 504467; note: % is set by controls: 0 for no effect and ±100 for the full control effect; nearly all actives have a fitted effect of over 55% in size
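DMSO vehicle served as the neutral condition. Each well held 2,000 cells given 5-fluorouridine plus compound; after 16 hr at 37 °C/5% CO2, ONE-Glo was added and luciferase measured 30 min later.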
NPC1 promoter act: NPC1 promoter activation; Huh7 NPC1 promoter luciferase reporter, 24 h; Potency, µM (highest dose often 9.22 µM), for the others: top-dose activation, actives largely listed as activators; 320,000 compounds, 2.4% hits; note: % of control where 0% means no effect; nearly all actives have a fitted effect of over 60% in size
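Luminescence from an NPC1 promoter-driven luciferase reporter in stably transfected Huh7 cells was measured after 24 h compound treatment at 37 °C, followed by 10 min ambient incubation with luciferase detection reagent.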
Rab9 prom act: activates the Rab9 promoter; AID 485297; 320,000 compounds, 2.8% hits; Potency, µM (top dose mostly 9.22 µM), inactives show at the highest dose activation, negative = inhibition, most hits filed as activators; Huh7 Rab9 promoter-luciferase reporter, luminescence, 24 h; note: % of control where 0% means no effect; nearly all actives have a fitted effect of over 60% in size
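Steps: seed 1500 Huh7 Rab9-luc cells per well, rest 2 h at 37 °C; add compound in DMSO; incubate 24 h; add luciferase reagent, 10 min ambient; read luminescence.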
SMN2 splice up: enhancers of SMN2 splice variant expression | AID 1458 | 210,000 compounds, 2.8% hits | HEK293 SMN2-luciferase splicing reporter, luminescence, 30-36 h | Potency, µM (highest dose often 46.1 µM), inactives show top-dose activity change, positive = activation, usual class: activators; note: % of control where 0% means no effect; nearly all actives have a fitted effect of over 55% in size
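HEK293 cells carry an SMN2 […]–luciferase reporter in which exon 7 inclusion puts luciferase in frame. Cells were plated 10-12 h before compound addition, then incubated 30-36 h at 37C. ONE-Glo luminescence was read; sodium butyrate at 4.5 mM final served as control.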
The depositor's hits bear a star; [ ] = another dose, or the depositor's remark. This is a sample that favours compounds with a hit; in the whole collection about 9.3% have one here. Calls come from the whole dose curve; as a rule, active = well fitted curve in the direction sought with a large enough effect; inconclusive = small, poorly fitted or top-dose-only effect, or another doubt; inactive = no such curve, though single readings can be large; an effect the other way counts as inactive or inconclusive. Potency is the fitted concentration of half-maximal effect.

`CC(C)Oc1ccc(C(=O)NC(=S)Nc2ccc(Cl)c(C(=O)O)c2)cc1` gave FLuc modulator 17µM*, ELG1 genotox inconclusive, ELG1 repair inh inconclusive, NPC1 promoter act inconclusive and Rab9 prom act inconclusive.
Screening Cc1ccccc1CCNC(=O)c1ccc2c(c1)nc1n2CCC(C)C1 (stereo unspecified) returned FLuc modulator 8.5µM*.
`O=C(CN(CCc1ccccc1)S(=O)(=O)c1ccc(Cl)cc1)N/N=C/c1ccc2c(c1)OCO2` gave FLuc modulator -2%, ELG1 genotox 0%, ELG1 repair inh -9%, NPC1 promoter act 1%, Rab9 prom act -3% and SMN2 splice up -23%.
Screening O=C(O)c1ccccc1CSc1nc2ccccc2o1 returned FLuc modulator 11µM*, ELG1 genotox inconclusive, ELG1 repair inh inconclusive, NPC1 promoter act 4.5µM*, Rab9 prom act inconclusive and SMN2 splice up inconclusive.
Screening CCC(C)NC(=S)N1CCN(Cc2ccc3c(c2)OCO3)CC1 (stereo unspecified) returned FLuc modulator 1%, ELG1 genotox -20%, ELG1 repair inh -5%, NPC1 promoter act 0%, Rab9 prom act 1% and SMN2 splice up -3%.
CS(=O)(=O)c1ccc2nc(NC(=O)C3COc4ccccc4O3)sc2c1 (stereo unspecified) was read as FLuc modulator 11µM*, ELG1 genotox 6%, ELG1 repair inh inconclusive, NPC1 promoter act 26% and Rab9 prom act 22%.
Screening Cc1ccc(NC(=S)N2CCCN(Cc3ccc(F)cc3)C2)c(C)c1 returned FLuc modulator -7%, ELG1 genotox -7%, ELG1 repair inh -3%, NPC1 promoter act -2%, Rab9 prom act -2% and SMN2 splice up -5%.
COc1ccc2c(CNC3CCC(C)CC3)c(C(=O)O)n(Cc3ccccc3)c2c1 (stereo unspecified) was read as FLuc modulator -5%.
O=C(NCC1CCCO1)c1nn2cccnc2c1Cl (stereo unspecified) was read as FLuc modulator -15%, ELG1 genotox inconclusive, ELG1 repair inh inconclusive, NPC1 promoter act 13%, Rab9 prom act 22% and SMN2 splice up 22µM*.
`CCCCc1nc2ccccc2[nH]1` gave FLuc modulator 2%, ELG1 genotox 0%, ELG1 repair inh 10%, NPC1 promoter act 2%, Rab9 prom act -5% and SMN2 splice up 6%.
For O=C(Nc1nnc(-c2cccs2)s1)C1CC1 the results were FLuc modulator -4%, ELG1 genotox inconclusive, ELG1 repair inh inconclusive, NPC1 promoter act 30%, Rab9 prom act 5µM* and SMN2 splice up inconclusive.
`COc1ccc(C/C(N)=N/OC(=O)c2cccs2)cc1` gave FLuc modulator -13%, ELG1 genotox 2%, ELG1 repair inh 0%, NPC1 promoter act 10% and Rab9 prom act 1%.
Screening COC(=O)c1ccccc1NC1=C/C(=N\S(=O)(=O)c2cccs2)c2ccccc2C1=O returned FLuc modulator inconclusive, ELG1 genotox -25%, ELG1 repair inh 5.2µM*, NPC1 promoter act -7%, Rab9 prom act -33% and SMN2 splice up -107%.
For O=C(Nc1nccs1)c1nc[nH]c1C(=O)NCc1ccccc1 the results were FLuc modulator 3%, ELG1 genotox 21%, ELG1 repair inh 13%, NPC1 promoter act 1% and Rab9 prom act -4%.
`COc1ccc(/C(N)=N/OC(=O)c2cccs2)cc1OC` gave FLuc modulator 5%, ELG1 genotox 3%, ELG1 repair inh -8%, NPC1 promoter act -7% and Rab9 prom act -11%.
Screening COc1cc(S(=O)(=O)Nc2ccc(Br)cc2)ccc1N returned FLuc modulator -9%, ELG1 genotox -5%, ELG1 repair inh inconclusive, NPC1 promoter act 0% and Rab9 prom act 0%.
CC(=O)c1c(C)[nH]c(C(=O)Nc2ccccc2Cl)c1C was read as FLuc modulator -12%, ELG1 genotox 13%, ELG1 repair inh inconclusive, NPC1 promoter act inconclusive and Rab9 prom act 20%.
`COc1ccc(C(=O)Nc2ccccc2C(=O)NC(Cc2ccc(O)cc2)C(=O)NNC(=O)c2ccc(C)cc2)cc1` (stereo unspecified) gave FLuc modulator 9.5µM*, ELG1 genotox inconclusive, ELG1 repair inh 8.2µM*, NPC1 promoter act -3%, Rab9 prom act -12% and SMN2 splice up -1%.
For COc1cc(-c2nc(-c3ccc(NC(=O)c4ccc(Br)o4)cc3)no2)cc(OC)c1OC the results were FLuc modulator inconclusive, ELG1 genotox 5%, ELG1 repair inh 10µM*, NPC1 promoter act 0%, Rab9 prom act 24% and SMN2 splice up -23%.
`CSc1ccc(-c2nnn(Cc3ccc(Br)cc3)n2)cc1` gave FLuc modulator inconclusive, ELG1 genotox inconclusive, ELG1 repair inh inconclusive, NPC1 promoter act 15%, Rab9 prom act 16% and SMN2 splice up 10%.
For O=c1[nH]c2cc3c(cc2cc1CN(Cc1cccnc1)C(=S)NCc1ccco1)OCO3 the results were FLuc modulator -9%, ELG1 genotox -6%, ELG1 repair inh 12µM*, NPC1 promoter act -5% and Rab9 prom act -14%.
`COc1ccc2cc(C(=O)N/N=C/c3cc(OC)c(OC)c(OC)c3)[nH]c2c1` gave FLuc modulator 6.7µM*, ELG1 genotox -6%, ELG1 repair inh inconclusive, NPC1 promoter act 1% and Rab9 prom act -2%.
COc1ccc(N(CC(=O)Nc2cccc(OC)c2)S(=O)(=O)c2c(C)nn(C)c2C)cc1 was read as FLuc modulator 4%, ELG1 genotox -2%, ELG1 repair inh -20%, NPC1 promoter act -2%, Rab9 prom act -6% and SMN2 splice up -8%.
Cc1ccc(-c2nnc(COC(=O)c3cccs3)o2)cc1 was read as FLuc modulator 6.7µM*, ELG1 genotox inconclusive, ELG1 repair inh inconclusive, NPC1 promoter act inconclusive and Rab9 prom act 21%.
Screening Nc1nc(SCC(=O)Nc2cccc(S(=O)(=O)N3CCCCCC3)c2)n[nH]1 returned FLuc modulator 17µM*, ELG1 genotox -1%, ELG1 repair inh -5%, NPC1 promoter act 2%, Rab9 prom act -1% and SMN2 splice up -10%.
O=C(/C=C/c1ccc(F)cc1)NCCC1=CCCCC1 was read as FLuc modulator 15µM*, ELG1 genotox 13%, ELG1 repair inh inconclusive, NPC1 promoter act inconclusive, Rab9 prom act inconclusive and SMN2 splice up inconclusive.
`CCN(CC)C(=O)CSc1nc(COc2ccccc2)nc2ccccc12` gave FLuc modulator 1%, ELG1 genotox -10%, ELG1 repair inh 23µM*, NPC1 promoter act -5% and Rab9 prom act -1%.
`COc1cc(-c2nnc3sc(C4CCCCC4)nn23)cc(OC)c1OC` gave FLuc modulator 0%, ELG1 genotox -8%, ELG1 repair inh inconclusive, NPC1 promoter act -6%, Rab9 prom act -17% and SMN2 splice up -9%.

Screens as filed in PubChem BioAssay.
